15 compounds from PubChem BioAssay (NCI) can be followed below.

About 83,000 compounds went through this panel and 20% of them were active in at least one assay; those are over-represented in the sample as a whole.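 Results are percent growth after 48 hours of single-concentration exposure. 100 means growth as in untreated cells, lower positive values show inhibition; negative values down to -100 show cell death.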 Unmarked numbers belong to inactive results. Active and inactive are the calls of the source. The calls were made as follows: active = growth percent below 10; inactive = the rest.

Among the test systems are T-47D breast; BT-549 breast; MDA-MB-435 melanoma; SW-620 colon; MCF7 breast; HCT-116 colon; HCC-2998 colon; KM12 colon.
Assay in all cases: NCI-60 one-dose screen, 48 h (100 = growth as untreated, 0 = no growth, -100 = all killed)
What all share (conditions): 10 µM unless noted

Regarding `COc1cc(/C=C2\CN(C)CC3=C2Nc2nc(SC)[nH]c(=O)c2C3c2cc(OC)c(OC)c(OC)c2)cc(OC)c1OC` (stereo not given), the growth in the assay on T-47D breast is 85.4%; with BT-549 breast, 54.9%; in the assay with MDA-MB-435 melanoma, 2.77% (active); in the assay on SW-620 colon, 11.7%; in the assay with MCF7 breast it was 33.5%; in the assay with HCT-116 colon, -46.3% (active). For the same compound, the growth in the assay with HCC-2998 colon was 49.9%; with KM12 colon it was 37.2%.

Regarding `O=C1c2cccc(NCCN=Cc3ccccc3O)c2C(=O)c2c(NCCN=Cc3ccccc3O)cccc21`, the growth is 18% in the assay on T-47D breast; 49% in the assay with BT-549 breast; 24.7% with MDA-MB-435 melanoma; 0.678% (active) with SW-620 colon; 3.69% (active) in the assay on MCF7 breast; 7.91% (active) in the assay with HCT-116 colon. In addition, the growth in the assay with HCC-2998 colon was 2.57% (active); with KM12 colon, 6.07% (active).

As for `CCOC(=O)c1sc(NC(=O)COc2cccc(/C=C3\Cc4ccc(Cl)cc4C3=O)c2)nc1C`, the growth with T-47D breast was 98.8%; with BT-549 breast, 115%; with MDA-MB-435 melanoma, 103%; in the assay on SW-620 colon, 94.6%; in the assay on MCF7 breast, 54.3%; in the assay on HCT-116 colon it was 12.3%. For the same compound, the growth with HCC-2998 colon was -19.5% (active); in the assay with KM12 colon it was 103%.

With `NC(=NCCCCCCN=C(N)/N=C(\N)Nc1ccc(Cl)cc1)/N=C(\N)Nc1ccc(Cl)cc1`, the growth in the assay with T-47D breast was 19.3%; with BT-549 breast it was 10.6%; with MDA-MB-435 melanoma, 18.3%; in the assay on SW-620 colon, 23.4%; with MCF7 breast, 7.79% (active); in the assay with HCT-116 colon, 13.5%. Besides, the growth with HCC-2998 colon was 15.3%; in the assay with KM12 colon, -12% (active).

`Cc1cn(C(C=O)OC(C=O)CO)c(=O)[nH]c1=O` (stereo not given): the growth with T-47D breast is 99.6%; in the assay on BT-549 breast it was 107%; with MDA-MB-435 melanoma, 106%; in the assay with SW-620 colon, 105%; in the assay on MCF7 breast it was 95.1%; with HCT-116 colon it was 103%. Further, the values for the growth in the assay with HCC-2998 colon and with KM12 colon were 119% and 103%, respectively.

For the compound `CC(C)Cn1cnc2c(NCn3nc(-c4cc(Cl)cc(Cl)c4Cl)n(/N=C/c4ccc(Cl)cc4)c3=S)nc3ccccc3c21`, the growth with T-47D breast was 71.3%; in the assay with BT-549 breast it was 92.3%; with MDA-MB-435 melanoma it was 110%; in the assay on SW-620 colon, 98.5%; in the assay on MCF7 breast, 97.2%; with HCT-116 colon it was 66.1%. For the same compound, the growth with HCC-2998 colon was 80.6%; in the assay on KM12 colon, 96.6%.

With `Oc1c(N=Nc2nn[nH]n2)ccc2ccccc12`, the growth with T-47D breast is 97.7%; in the assay with BT-549 breast it was 83.2%; in the assay with MDA-MB-435 melanoma it was 67.7%; in the assay with SW-620 colon, 101%; in the assay with MCF7 breast it was 73.7%; with HCT-116 colon it was 76.5%. The values for the growth in the assay on HCC-2998 colon and in the assay on KM12 colon were 103% and 80.1%, respectively.

Take `Oc1ccccc1/C=N/N1CCCCCC1`: the growth in the assay on T-47D breast was 102%; with BT-549 breast, 97.9%; in the assay on MDA-MB-435 melanoma, 99.9%; in the assay with SW-620 colon, 108%; with MCF7 breast it was 83.8%; with HCT-116 colon it was 102%. Also, the growth was 95.8% in the assay with HCC-2998 colon and 103% with KM12 colon.

Regarding `CCCn1c(N)c(C(=O)CNc2ccc(I)cc2)c(=O)[nH]c1=O`, the growth in the assay on T-47D breast was 94.9%; in the assay on BT-549 breast, 61.4%; with MDA-MB-435 melanoma, 51.1%; with SW-620 colon it was 35.3%; in the assay on MCF7 breast, 57.1%; with HCT-116 colon it was 32.3%. The results for the growth with HCC-2998 colon and in the assay with KM12 colon were 74.2% and 43.7%, respectively.

Turning to `NS(=O)(=O)c1ccc(-n2nc(-c3ccc(Br)cc3)ccc2=O)cc1`, the growth in the assay with T-47D breast is 77% [100 µM]; with BT-549 breast it was 38.6% [100 µM]; with MDA-MB-435 melanoma, 0.0656% [100 µM] (active); with SW-620 colon, 63% [100 µM]; in the assay with MCF7 breast, 74.8% [100 µM]; with HCT-116 colon it was 34.8% [100 µM]. Moreover, the growth is 91.9% [100 µM] in the assay with HCC-2998 colon and 49.6% [100 µM] with KM12 colon.

On to `Cc1nn(-c2nc3ccccc3s2)c(C)c1Oc1ccccc1O`, for which the growth in the assay with T-47D breast is 87.1%; in the assay with BT-549 breast, 63%; in the assay with MDA-MB-435 melanoma, 72.4%; in the assay on SW-620 colon, 47.8%; with MCF7 breast, 81.7%; with HCT-116 colon it was 27.4%. Moreover, the growth with HCC-2998 colon was 250%; in the assay with KM12 colon, 63.6%.

On to `CCOC(CNCc1cc(C)c2[nH]c3ccccc3c2c1C)OCC`, for which the growth with T-47D breast was 84.9%; in the assay with BT-549 breast, 76.4%; with MDA-MB-435 melanoma it was 92.3%; in the assay on SW-620 colon, 95.1%; in the assay on MCF7 breast it was 81.3%; in the assay on HCT-116 colon, 53.5%. Further, the values for the growth with HCC-2998 colon and with KM12 colon were 45.1% and 94.4%, respectively.

For the compound `COc1cccc(C2=NN(C(C)=O)C(c3cc(OC)c(OC)c(OC)c3)C2)c1` (stereo not given), the growth in the assay on T-47D breast is 35.2%; in the assay with BT-549 breast, 7.16% (active); in the assay with MDA-MB-435 melanoma, -28.2% (active); in the assay on SW-620 colon, 17.3%; with MCF7 breast, 3.81% (active); with HCT-116 colon, 26.9%. Besides, the growth in the assay on HCC-2998 colon was 15.7%; in the assay on KM12 colon it was 35.9%.

Consider `c1ccc2c(-c3nc4ccccc4[nH]3)cccc2c1`, for which the growth with T-47D breast is 36%; in the assay on BT-549 breast, 24.3%; in the assay on MDA-MB-435 melanoma it was -19% (active); in the assay on SW-620 colon, 16.8%; in the assay on MCF7 breast, 17.2%; in the assay with HCT-116 colon, 16.7%. The values for the growth in the assay with HCC-2998 colon and in the assay with KM12 colon were 57.5% and 21.8%, respectively.

Turning to `CO[C@H]1/C=C/O[C@@]2(C)Oc3c(C)c(O)c4c(O)c(c(/C=N/N5C(C)CN(Cc6ccc(C#N)cc6)CC5C)c(O)c4c3C2=O)NC(=O)/C(C)=C\C=C\[C@H](C)[C@H](O)[C@@H](C)[C@@H](O)[C@@H](C)[C@H](OC(C)=O)[C@@H]1C` (stereo not given in full), the growth is 18.1% in the assay on T-47D breast; -0.569% (active) with BT-549 breast; 26.1% with MDA-MB-435 melanoma; 31.5% with SW-620 colon; 11.9% with MCF7 breast; 18.5% in the assay with HCT-116 colon. The figures for the growth in the assay on HCC-2998 colon and in the assay on KM12 colon were 2.4% (active) and 15.8%, respectively.
